Assay results: PubChem BioAssay (NCATS)
Inconclusive results are not listed. Active and inactive are the calls of the source. Calls come from the whole dose curve; as a rule, active = well fitted cell-killing curve with a large enough effect; inconclusive = small, poorly fitted or top-dose-only effect, or effect the other way; inactive = flat fitted curve, though single readings scatter.

Test system: CAOV3
Experiment: Primary qHTS to identify gynecologic anti-cancer compounds using libraries of approved drugs and bioactive compounds (AID 1345084); note: nearly all actives have a fitted effect of over 55% in size
Conditions: Gynecologic cancer cell panel viability, ATPlite luminescence, 48 h; series mostly up to 57.5 µM; activity change, negative = cytotoxicity: at the top concentration
From the text: National Center for Advancing Translational Sciences [NCATS] Assay Overview: Chemotherapeutic drug responses vary from cancer to cancer and from patient to patient. These variations could be caused by a number of factors including patient genomic background, tumor mutations, tumor heterogeneity, and aspects of drug treatment. Chemotherapeutic drug resistance is also a common issue and can lead to ineffective treatment and patient death. Here we have profiled the cell killing effects of thousands of compounds to characterize the responses in three gynecological cancers, identify cancer-selective compounds, and understand the diversity of responses to these compounds from pan-cancer suppressors to single cell line selective compounds. In this assay, we screened a 7,914 compound drug library that included approved drug and bioactive compounds in six ovarian, three cervical, and […] placental cancer cell lines using the ATPlite assay for cell viability. […] The cervical cancer cell lines included HeLa, Ca Ski, and C-33 A. The placental cancer cell lines included JEG-3. HEK 293T cells were used as the control cell line to determine the selectivity index. ATPlite is a luminescence based assay reliant on the conversion of a luciferase substrate to light in the presence of ATP. As a cytotoxic compound will suppress growth and decrease the number of cells, the concentration of ATP will decrease, and less light signal will be detected in the well.
Assay Protocol Summary: 1,000 cells in 4 uL of media were dispensed into white, solid bottom 1536-well plates using a Multidrop Combi (Thermo Scientific). The Assay plates were incubated for 16 hours at 37 C with 5% CO2 in assay plates, followed by the addition of 23 nL of DMSO or drug dissolved in DMSO. Each compound was assayed in five concentrations (0.092, 0.46, 2.3, 11.5, and 57.5 uM), using the automated Wako 1536 Pin Tool workstation and incubated at 37 C with 5% CO2 48 hours. 4 uL of ATPlite, the ATP monitoring reagent, was then added to the each well of the assay plates using the Multidrop Combi reagent dispenser followed by incubation for 15 minutes at room temperature. The resulting luminescence was measured using the ViewLux plate reader.
% is set by controls: 0 for no effect and ±100 for the full control effect; potency is the fitted concentration of half-maximal effect.

Structure (SMILES)	activity change, negative = cytotoxicity	Potency
Cc1coc2c1C(=O)C(=O)c1c-2ccc2c(C)cccc12	-4.67% (inactive)	
O=C(O)c1ccc(Nc2ncc3c(n2)-c2ccc(Cl)cc2C(c2c(F)cccc2F)=NC3)cc1	-23.1% (inactive)	
Cc1cnc(Nc2ccc(CN3CCOCC3)cc2)nc1Nc1cccc(S(=O)(=O)NC(C)(C)C)c1		7.94 µM (active)
Cc1cn([C@@H]2O[C@H](CO)[C@@H](O)[C@H]2F)c(=O)[nH]c1=O	-2.14% (inactive)	
Cn1cnc2c(F)c(Nc3ccc(Br)cc3F)c(C(=O)NOCCO)cc21	-12.3% (inactive)	
CC1(C)O[C@@H]2C[C@H]3[C@@H]4CCC5=CC(=O)C=C[C@]5(C)[C@@H]4[C@@H](O)C[C@]3(C)[C@]2(C(=O)CO)O1	-20.3% (inactive)	
CCC[C@H]1C[C@H](C(=O)N[C@@H]([C@@H]2O[C@@H](SC)[C@@H](O)[C@@H](O)[C@@H]2O)[C@H](C)Cl)N(C)C1	1.74% (inactive)	
C[N+]1(C)[C@@H]2C[C@@H](OC(=O)C(O)(c3cccs3)c3cccs3)C[C@H]1[C@@H]1O[C@@H]12	16.8% (inactive)	
c1ccc2c(Oc3nc(Nc4ccc(N5CCOCC5)cc4)c4ncn(C5CCCCC5)c4n3)cccc2c1	5.54% (inactive)	
CC(C)n1cnc2c(NCCc3ccc(O)cc3)nc(-c3csc4ccccc34)nc21	-1.27% (inactive)	
Cc1ccc(-n2[nH]c(C)c(N=Nc3cccc(-c4cccc(C(=O)O)c4)c3O)c2=O)cc1C	-6.14% (inactive)	
O=C(Nc1cc2cc[nH]c2cn1)c1ccccc1		1.78 µM (active)
COc1ccc(S(=O)(=O)Nc2cccnc2Nc2ccc(O)cc2)cc1	-3.94% (inactive)	
c1cncc(CN2CCC(n3ncc4c(N5CCOCC5)nc(-c5ccc6[nH]ccc6c5)nc43)CC2)c1		28.2 µM (active)
Oc1ccc([C@@H]2Oc3ccc(O)cc3[C@@H]3CCC[C@@H]32)cc1	0.535% (inactive)	
CC(C)C[C@H](NC(=O)[C@@H](NC(=O)c1cccc(-c2ccccc2)n1)[C@@H](C)O)B(O)O		0.282 µM (active)
N[C@H]1CN(c2c(F)cc3c(=O)c(C(=O)O)cn(C4C[C@@H]4F)c3c2Cl)CC12CC2 (stereo partly drawn)	5.52% (inactive)	

Structure (SMILES)	activity change, negative = cytotoxicity	Potency
CC1=C(C(=O)Nc2cc3cn[nH]c3cc2F)C(c2ccc(Cl)cc2F)N=C(c2ccnc(Cl)c2)N1 (stereo not drawn)	-22.7% (inactive)	
C[C@H](O)[C@@H]1C(=O)N2C(C(=O)O)=C(S[C@@H]3CN[C@H](CNS(N)(=O)=O)C3)[C@@H](C)[C@@H]12	11.7% (inactive)	
CN1CCc2c(c3ccccc3n2Cc2ccc(C(=O)NO)cc2)C1	-1.04% (inactive)	
CCN(CC)Cc1ccc2cc(COC(=O)Nc3ccc(C(=O)NO)cc3)ccc2c1		7.94 µM (active)
C[C@H]1[C@@H](OC(=O)CCC(=O)O)O[C@@H]2O[C@@]3(C)CC[C@@H]4[C@H](C)CC[C@@H]1[C@@]24OO3	-5.4% (inactive)	
CC(O)(C#Cc1ccc2c(c1)N(c1nc(N)ncc1Cl)CC2)c1nccs1 (stereo not drawn)	-0.48% (inactive)	
C=CC(=O)Nc1ccc2ncnc(Nc3ccc(OCc4cccc(F)c4)c(Cl)c3)c2c1		35.5 µM (active)
CCCCOc1ccc(C(=O)Nc2ccc(F)cc2F)cc1	21% (inactive)	
O=C(Nc1ccc(Oc2ccnc3[nH]ccc23)c(F)c1)c1cccn(-c2ccc(F)cc2)c1=O	-17.9% (inactive)	
Cc1ccccc1C(=O)Nc1ccc(C(=O)N2CCCC(O)c3cc(Cl)ccc32)c(C)c1 (stereo not drawn)	3.63% (inactive)	
FC(F)(F)c1ccc(Nc2nc3ccc(Oc4ccnc(-c5ncc(C(F)(F)F)[nH]5)c4)cc3[nH]2)cc1	-13.3% (inactive)	
CCn1c(=O)c2c(nc(C=Cc3ccc(OC)c(OC)c3)n2C)n(CC)c1=O	0% (inactive)	
CCOC(=O)[C@@H](N)Cc1ccc(-c2cc(O[C@H](c3ccc(Cl)cc3-n3ccc(C)n3)C(F)(F)F)nc(N)n2)cc1	29.3% (inactive)	
CS(=O)(=O)N1CCc2c(-c3cnc(N)nc3)nc(N3CCOCC3)nc21	-39.8% (inactive)	
Nc1ccn(C2CO[C@H](CO)O2)c(=O)n1 (stereo partly drawn)	4.47% (inactive)	
CN(C)CC(=O)N1CCC(c2ccc(NC(=O)c3ncc(C#N)[nH]3)c(C3=CCCCC3)c2)CC1	-1.75% (inactive)	
